Among all 370,000 compounds or so, about 2,400 (0.65%) were called active.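 Rule for the calls: active = inhibition above the screen-wide mean plus 3 SD (cut at about 13% in these data); inactive = the rest.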 What follows is part of a selection rich in actives, with near analogues and random picks from the rest.
What follows are molecules tested on HIV-1 integrase (with human LEDGF/p75) (assay: blockers of LEDGF/p75-dependent integrase strand transfer – biochemical, TR-FRET, high throughput, primary screen (AID 743269;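 note: signal is the Cy5 over europium emission ratio at 671 and 618 nm; 0% = plate median of compound wells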)). Settings: TR-FRET IN-LEDGF/p75 DNA integration, Eu/Cy5; at 3.7 µM; stronger effect = higher value.
With `Cc1ccccc1NC(=O)COC(=O)c1ccc(Sc2ncn[nH]2)c([N+](=O)[O-])c1` the inhibition was -3.54% (inactive). In the case of `CCn1c2ccccc2c2cc(NC(=O)CSc3nnc(-c4ccccc4)n3-c3ccc(C)cc3)ccc21`, the inhibition was 0.64% (inactive). With `O=C(Nc1nc2ccc(Cl)cc2s1)c1cc(-c2ccc(Cl)cc2)nc2ccccc12` the inhibition was 6.18% (inactive). For `CN1C[C@]2(C=C3CCCCC3n3c(=O)n(-c4ccccc4)c(=O)n32)N=C1NC(=O)c1ccccc1` (stereo partly specified), the inhibition was 0.62% (inactive). `CCOc1ccc(NC(=O)c2cccc3c2C(=O)N(CC2CCCO2)C3)cc1` (stereo unspecified) was tested, and the inhibition was 0.61% (inactive). In the case of `CC(=O)Nc1ccc(C(=O)Nc2nc(-c3cc(C)n(Cc4ccccc4)c3C)cs2)cc1`, the inhibition was 17.7% (active). In the case of `N[C@@H](Cc1ccccc1)C(=O)N1CCC[C@@H]1C(=O)N1CCC2CCN(S(=O)(=O)c3ccccc3)CC21` (stereo partly specified), the inhibition was 3.42% (inactive). For `Cc1ccc(S(=O)(=O)N2CCN(C)CC2)cc1C(=O)NC1CCCCC1`, the inhibition was 2.41% (inactive). In the case of `COc1ccccc1C(=O)CSc1nnc(-c2ccccn2)n1-c1ccccc1`, the inhibition was -0.35% (inactive). `COc1cccc(CSc2nnc(-c3cccnc3)n2Cc2ccccc2)c1` was tested, and the inhibition was -2.05% (inactive). In the case of `O=C(CSc1nnc(COc2ccccc2)n1-c1ccc(Cl)cc1)Nc1ccc2c(c1)OCO2`, the inhibition was -1.91% (inactive). `COc1ccc(NC(=O)C(NC(C)=O)C(=O)NCc2ccccc2Cl)cc1` (stereo unspecified) was tested, and the inhibition was 41.8% (active). With `COc1ccc(-n2c(SCC(=O)Nc3ccccc3-c3ccccc3)nnc2-c2cccnc2)cc1` the inhibition was -1.52% (inactive). In the case of `COC(=O)C1CN(Cc2ccc(F)cc2)CCS(=O)(=O)N1Cc1ccc(Cl)cc1` (stereo unspecified), the inhibition was -0.83% (inactive). In the case of `O=C(NC1CCCCC1)N1CCc2[nH]c3ccccc3c2C1`, the inhibition was 35.1% (active). With `C=C(C)C1CC23C(=O)C4(C(=O)c5ccccc5)C[C@@]5(C)CCC(CC2C1(C)C)(C4=O)C35OC` (stereo partly specified) the inhibition was -2.25% (inactive). With `COc1ccc(CCC(C)N2CCc3ccccc3C2)cc1` (stereo unspecified) the inhibition was 0% (inactive). In the case of `O=C(CN(C(=O)c1csnn1)c1ccc(Br)cc1)NC1CCCC1`, the inhibition was 1.56% (inactive). With `Cc1ccc(C(=O)OC(C)CN2CCOCC2)cc1` (stereo unspecified) the inhibition was 57.5% (active). `CCCCNC(=O)C[C@H]1C(=O)N(Cc2ccc(OC)cc2)C2=CCCC[C@@]21C(=O)OCC` was tested, and the inhibition was -5.02% (inactive). For `O=C(CNC(=O)c1ccccc1)OC(C(=O)Nc1cc([N+](=O)[O-])ccc1F)c1ccccc1` (stereo unspecified), the inhibition was -3.25% (inactive). With `Cc1cc(C)n2ncc(C(=O)Nc3ccc4c(c3)OCCO4)c2n1` the inhibition was 1.44% (inactive). In the case of `Cc1cc(C)nc(NC(=S)N2CCN(c3ccc(C(F)(F)F)cn3)CC2)c1`, the inhibition was 4.81% (inactive). With `Cc1cc(Oc2ccc(Cl)cc2)nc(SCC(=O)c2ccccc2)n1` the inhibition was 35.9% (active). `O=C(CSc1nnc(-c2ccccn2)n1-c1ccccc1)Nc1ccc2cn[nH]c2c1` was tested, and the inhibition was 3.75% (inactive). With `COC(=O)C1CN(CCc2ccccc2)CCS(=O)(=O)N1Cc1cccc(Cl)c1` (stereo unspecified) the inhibition was 0.85% (inactive). For `CCOC(=O)N1CCN(C(=O)C[C@@H]2C(=O)N(CCc3ccc(Cl)cc3)C3=CCCC[C@]32C(=O)OCC)CC1`, the inhibition was -0.28% (inactive). With `CCOC(=O)[C@]12CCCCC/C=C\1N(Cc1ccc(OC)cc1)C(=O)[C@H]2CC(=O)NCCCN1CCCC1=O` the inhibition was -3.19% (inactive). For `O=C(c1ccncc1)N1CC[C@H]2[C@H](CCCN2Cc2ccc(F)cc2)C1`, the inhibition was 1.57% (inactive). In the case of `COC(=O)c1cc(S(=O)(=O)N2CCN(c3ccccc3C)CC2)cn1C`, the inhibition was -0.95% (inactive). For `CCc1cc2cc(OC)ccc2nc1SCC(=O)Nc1cc(OC)c(OC)cc1C(=O)O`, the inhibition was 17.2% (active). For `Cc1cc([N+](=O)[O-])c(NC2CCCCC2)c([N+](=O)[O-])c1`, the inhibition was 0.17% (inactive). `Cc1ccccc1CN1CCCCC(NC(=O)Nc2ccccc2F)C1=O` (stereo unspecified) was tested, and the inhibition was -1.11% (inactive). `CCOC(=O)[C@]12CCCC3=C1N(CCC3)C(=O)[C@@H](CC(=O)NCc1cccs1)C2` was tested, and the inhibition was -1.84% (inactive). `Cc1ccc(-c2nn(-c3ccccc3)cc2/C=C2\SC(=S)N(CCCCCC(=O)O)C2=O)o1` was tested, and the inhibition was 13.6% (active). For `CC(=O)Nc1ccc(NC(=O)CSc2nnc(COc3ccccc3C)n2CC2CCCO2)cc1` (stereo unspecified), the inhibition was -8.13% (inactive). With `CSc1ccc(-c2c(C#N)c(N)nc3c2c(C)nn3-c2ccccc2)cc1` the inhibition was -1.93% (inactive). With `COc1cc(/C=C2\CCCc3c2nc2ccccc2c3C(=O)O)cc(Cl)c1O` the inhibition was 30.4% (active). `COC(=O)c1cccc(Cn2ccc3ccc(-c4ccc5ccn(C(=O)C6CCCCC6)c5c4)cc32)c1` was tested, and the inhibition was 0.91% (inactive). With `COc1cccc(N2CCN(CC(=O)N(C)Cc3ccc(F)cc3)CC2)c1` the inhibition was -2.54% (inactive). With `COc1cccc(NC(=O)COC(=O)/C=C/c2ccco2)c1` the inhibition was 20.4% (active). With `O=C(Nc1ccccc1)N1CCN(Cc2nc3ccccc3c(=O)[nH]2)CC1` the inhibition was -2.46% (inactive). For `O=C(CCCCCN1C(=O)C2C3C=CC(C3)C2C1=O)Nc1ccccn1` (stereo unspecified), the inhibition was 1.71% (inactive). With `CN(O)C(=S)c1ccccc1` the inhibition was 21.8% (active). `Cc1ccc(Cn2cc(CN3[C@@H](C)COc4cc(Br)ccc4S3(=O)=O)nn2)cc1` was tested, and the inhibition was 4.11% (inactive). With `COc1ccc(C2C(C#N)=C(N)Oc3n[nH]c(C)c32)cc1CN1CCN(c2ccc(F)cc2)CC1` (stereo unspecified) the inhibition was 6.04% (inactive). With `C=CCN(C(=O)[C@@H](CCCC)[C@@H](O)c1ccc(Cl)cc1)c1ccccc1` the inhibition was 2.74% (inactive). `O=C(Nc1ccc(F)cc1)c1cccnc1N1CCOCC1` was tested, and the inhibition was 1.85% (inactive). `C=CCN1C(=O)[C@H](CC(=O)N2CCN(C(=O)OCC)CC2)[C@@]2(C(=O)OCC)CCCC=C12` was tested, and the inhibition was -0.39% (inactive). In the case of `CC(=O)c1ccccc1NC(=O)COC(=O)C1COc2ccccc2O1` (stereo unspecified), the inhibition was -3.4% (inactive). In the case of `O=C(OCC(=O)N1CCN(c2ccccc2)CC1)c1ccc([N+](=O)[O-])s1`, the inhibition was 16.4% (active). With `COc1ccc([C@H]2OC(=O)C[C@H]2C(=O)N2CCN(c3ccccc3F)CC2)cc1OC` the inhibition was 1.9% (inactive). `COc1ccc(-c2cc(-c3nnc(SCC(=O)Nc4cccc5ccccc45)n3N)[nH]n2)cc1` was tested, and the inhibition was -3.91% (inactive). `N#CCC[C@H]1CC[C@]2(CCCN(Cc3ccc(Cl)cc3)C2)O1` was tested, and the inhibition was 0.5% (inactive). In the case of `O=C(CN1CCN(S(=O)(=O)c2cc(Cl)ccc2Cl)CC1)c1ccc(O)c(O)c1`, the inhibition was 50.6% (active). With `COc1cccc(/C=C2\CC3(OC(C)=O)CCCN2C3)c1` (stereo unspecified) the inhibition was -3.9% (inactive).

— PubChem BioAssay AID743269 (The Scripps Research Institute Molecular Screening Center, 2014)
